# Assay results from PubChem BioAssay (NCATS).
# Where “and” joins values, the source holds several entries; their conditions need not be identical. Identical values can stand only once. Results filed as inconclusive are left out. Calls of active or inactive are those of the source. Calls come from the whole dose curve; as a rule, active = well fitted curve in the direction sought with a large enough effect; inconclusive = small, poorly fitted or top-dose-only effect, or another doubt; inactive = no such curve, though single readings can be large or run the other way. Non-standard residues stand in square brackets, D forms with d. Residues, ends and D or L forms follow the SMILES beside them. Orn = NCCC[C@H](N)C(=O)O
# Assay: qHTS Assay for Identifying Gametocytocidal Compounds (AID 743244);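 for max response: actives lower the fluorescent signal which means gametocytes are killed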
# Settings: P. falciparum 3D7 stage III-V gametocytes, alamarBlue, 72 h; max response: stronger effect = lower value
# How it was run: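 Viability read-out was resazurin reduction (alamarBlue, 24 h) measured at Ex 525/Em 598 nm. Beforehand, late-stage (III-V) 3D7 P. falciparum gametocytes at 20,000 cells/well were incubated with compound 72 h at 37C under 5% CO2.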
# % is set by controls: 0 for no effect and ±100 for the full control effect; potency is the fitted concentration of half-maximal effect.
Compound,max response,Potency
CCCC(=O)Nc1ncnc2c1ncn2[C@@H]1O[C@@H]2COP(=O)(O)O[C@H]2[C@H]1OC(=O)CCC,-2.66% (inactive),–
CC(=O)N[C@@H](CC(=O)N[C@@H](CCC(=O)O)C(=O)O)C(=O)O,-4.86% (inactive),–
C#CCOc1ccc2c(C)cc(=O)oc2c1,7.39% (inactive),–
CCCCC(=O)O[C@]1(C(=O)CO)[C@H](C)C[C@H]2[C@@H]3CCC4=CC(=O)C=C[C@]4(C)[C@@]3(F)[C@@H](O)C[C@@]21C,12.3% (inactive),–
CC1(C)S[C@@H]2[C@H](NC(=O)C(C(=O)O)c3ccsc3)C(=O)N2[C@H]1C(=O)O (some centres undefined),10.2% (inactive),–
CNc1cc(OC)c(C(=O)N[C@H]2CCN(Cc3ccccc3)[C@H]2C)cc1Cl,-16.8% (inactive),–
NCc1ccccc1CC(=O)N[C@@H]1C(=O)N2C(C(=O)O)=C(CSc3nnnn3CC(=O)O)CS[C@H]12,5.62% (inactive),–
CO[C@@H]1[C@@H](O[C@@H]2O[C@H](C)[C@@H](O[C@H]3C[C@@](C)(O)[C@@H](O)[C@H](C)O3)[C@H](N(C)C)[C@H]2O)[C@@H](CC=O)C[C@@H](C)[C@@H](O[C@@H]2CC[C@H](N(C)C)[C@@H](C)O2)/C=C/C=C/C[C@@H](C)OC(=O)C[C@H]1O,23.5% (inactive),–
CO[C@H]1C=CO[C@@]2(C)Oc3c(C)c(O)c4c(O)c(c(/C=N/N5CCN(C6CCCC6)CC5)c(O)c4c3C2=O)NC(=O)/C(C)=C\C=C[C@H](C)[C@H](O)[C@@H](C)[C@@H](O)[C@@H](C)[C@H](OC(C)=O)[C@@H]1C,–,10 µM (active)
CC[C@@H](C(=O)[C@@H](C)[C@@H](O)[C@H](C)CCc1ccc(C)c(O)c1C(=O)O)[C@H]1O[C@](CC)([C@H]2CC[C@](O)(CC)[C@H](C)O2)C[C@@H]1C,–,7.08 µM (active)
Nc1ncnc2c1ncn2[C@@H]1O[C@H](COP(=O)(O)OP(=O)(O)OP(=O)(O)O)[C@@H](O)[C@H]1O,-2.1% (inactive),–
C=CCSSSCC=C,-8.99% (inactive),–
O=C1C(=O)c2ncccc2-c2cccnc21,–,0.148 µM (active)
CC[N+](CC)(CC)CCC(O)(c1ccccc1)C1CCCCC1 (centres undefined),4.48% (inactive),–
CC(=O)OC(C)OC(=O)C(C)c1ccc(-c2ccccc2)c(F)c1 (centres undefined),-5.75% (inactive) and -9.98% (inactive),–
CC(=O)N(CC(C)C(=O)O)c1c(I)cc(I)c(N)c1I (centres undefined),4.12% (inactive),–
C/C1=C2N=C(/C=C3N=C(/C(C)=C4\[N-][C@@](C)([C@@H]5N=C1[C@](C)(CCC(=O)NCC(C)OP(=O)(O)O[C@H]1[C@@H](O)[C@@H](n6cnc7cc(C)c(C)cc76)O[C@@H]1CO)[C@H]5CC(N)=O)[C@@](C)(CC(N)=O)[C@@H]4CCC(N)=O)[C@@](C)(CC(N)=O)[C@@H]\3CCC(N)=O)C(C)(C)[C@@H]/2CCC(N)=O.CC(=O)O.[Co] (some centres undefined),–,20 µM (active)
OCC(S)CS (centres undefined),–,3.98 µM (active)
OC[C@H]1O[C@@H](OCCc2ccc(O)cc2)[C@H](O)[C@@H](O)[C@@H]1O,2.01% (inactive),–
CC[C@H]1OC(=O)C[C@@H](O)[C@H](C)[C@@H](O[C@@H]2O[C@H](C)[C@@H](O)[C@H](N(C)C)[C@H]2O)[C@@H](CCN2C[C@H](C)C[C@H](C)C2)C[C@@H](C)C(=O)/C=C/C(C)=C/[C@@H]1CO[C@@H]1O[C@H](C)[C@@H](O)[C@@H](OC)[C@H]1OC,-0.81% (inactive),–
CC(=O)O[C@]1(C(C)=O)CC[C@H]2[C@@H]3CCC4=CC(=O)CC[C@]4(C)[C@@]3(F)[C@@H](O)C[C@@]21C,11% (inactive),–
CC(Oc1ccccc1)C(=O)N[C@@H]1C(=O)N2[C@@H]1SC(C)(C)[C@@H]2C(=O)O (some centres undefined),15.7% (inactive),–
CC(C)C[C@@H]1NC(=O)[C@H](CCCN)NC(=O)[C@H](C(C)C)NC(=O)[C@@H]2CCCN2C(=O)[C@@H](Cc2ccccc2)NC(=O)[C@H](CC(C)C)NC(=O)[C@H](CCCN)NC(=O)[C@H](C(C)C)NC(=O)[C@@H]2CCCN2C(=O)[C@@H](Cc2ccccc2)NC1=O (cyclo(V[Orn]L[dF]PV[Orn]L[dF]P)),–,2.24 µM (active)
CO[C@H]1C[C@H](O[C@H]2[C@H](C)[C@@H](O[C@@H]3O[C@H](C)C[C@H](N(C)C)[C@H]3OC(C)=O)[C@@H](C)C[C@]3(CO3)C(=O)[C@H](C)[C@@H](OC(C)=O)[C@@H](C)[C@@H](C)OC(=O)[C@@H]2C)O[C@@H](C)[C@@H]1OC(C)=O,7.91% (inactive),–
